# In the supplement of paper PMC6555819:
# Assays:
# Assay in all cases: PBM binding z-score (relative to random genomic background probes); higher = stronger binding; sequences stand for … in GC…GCGATTGACAGCGTAGAATGAAGG
# [1] = system: PPARg:RXRa DBDmut IVT, anti-RXR (DBD mutation: RXRa K156A/R161A, NR concentration 270 nM, RXRa partner concentration 90 nM)
# In short: (§1)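 Ligand-free nuclear receptor dimers were bound for 1 h to custom Agilent 4×180K protein-binding microarrays. Detection used antibodies against each partner (one per run). Binding z-scores rest on regression-normalized fluorescence, with random background probes as the reference.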
# [2] = system: PPARg:RXRa IVT, anti-PPARg (NR concentration 270 nM, RXRa partner concentration 90 nM)
# In short: as §1
# [3] = system: PPARg DBDmut:RXRa IVT, anti-PPARg (DBD mutation: PPARg1 K132A/R137A, NR concentration 270 nM, RXRa partner concentration 90 nM)
# In short: as §1
# [4] = system: PPARg DBDmut IVT, anti-PPARg (DBD mutation: PPARg1 K132A/R137A, NR concentration 270 nM)
# In short: as §1
# [5] = system: PPARg homodimer (NR concentration 180 nM)
# In short: as §1
# [6] = system: PXR:RXRa (NR concentration 270 nM, RXRa partner concentration 90 nM)
# In short: as §1
# [7] = system: PXR homodimer (NR concentration 270 nM)
# In short: as §1
# [8] = system: RARa:RXR (NR concentration 270 nM, RXRa partner concentration 90 nM)
# In short: as §1
# [9] = system: RARa homodimer (NR concentration 270 nM)
# In short: as §1
# [10] = system: RARb:RXRa (NR concentration 270 nM, RXRa partner concentration 90 nM)
# In short: as §1
Sequence,PBM binding z-score [1],PBM binding z-score [2],PBM binding z-score [3],PBM binding z-score [4],PBM binding z-score [5],PBM binding z-score [6],PBM binding z-score [7],PBM binding z-score [8],PBM binding z-score [9],PBM binding z-score [10]
CCTACTGGGCCTAAAAGGTCATTGATGCCGATAA,0.181,1.85,-0.634,-1.2,2.99,4.85,2.21,5.06,1.56,4.02
CCTGCTAGGTCATGGACAGCTAATCTACAGTATG,4.72,3.72,0.434,0.0292,0.812,1.4,-0.443,2.53,0.184,3.84
CAAACTAGGTCACATAGGTCAAAGTCCGTGCGTA,8.33,8.57,3,4.3,4.12,5.04,4,5.51,2.09,4.7
CCTATTAGTTGACCATATGGGCAACCGAAGCTCG,0.421,1.14,0.935,0.461,0.842,0.0373,0.489,0.314,1.68,0.652
ATATGTAGGTTAACGGTCATTCAGGTTGGTTCGC,8.01,8.1,3.09,2.01,2.2,1.84,0.701,2.01,0.573,2.41
AGAACGAGGACACGCTGAGTTGATAGCAGAGTAG,1.51,1.16,-0.315,0.431,0.209,-0.361,0.196,-0.397,-0.0719,1.4
CCGAGTAGGTTATGGGGCCTTCAGGCAACGGTGA,3.11,2.85,-0.856,-1.59,0.629,-0.268,-0.427,0.0801,0.0148,0.668
CCTTACGGGTCACTGCAGGTTATAGCATCGGAGT,3.51,3.76,-0.541,-0.0144,1.95,4.74,0.0878,4.05,0.239,3.97
ATATGTAGGTTATCGGGTCATTCAGTTTGCGCAT,7.56,7.99,3.73,2.54,2.67,3.75,7.33,3.54,1.75,2.56
CCGACTGGGGCAAAGGCTACCATACTCAGTACGA,2.79,3.71,-0.0188,-0.284,0.531,-0.487,-0.267,-0.203,-0.204,0.812
CCTAGCAGGCCAATCTGGGTCACTCGAGGCTTGA,4.16,4.75,-0.336,0.34,1.39,1.1,-0.592,1.85,-0.324,1.56
CCAGACAGGTGAGAAGGTAACTCATCCTCGATTA,1.17,0.6,-0.78,0.324,0.757,0.375,0.22,0.525,0.718,0.607
CCGACTGGGGCAAGGTTACCATTACGCACAGCCA,2.66,3.49,-0.296,-0.507,0.706,0.214,-0.376,0.792,0.0733,1.56
GCTGCTAGATCAACTGATGGTCAGCTAAAGCTCG,-0.127,-0.576,-0.911,-0.65,-0.483,-0.788,-0.885,-0.512,-1.53,-0.39
CCTACTGGGCCATCAGGTCATTCATATCAACGTT,4.57,4.74,0.597,0.12,1.48,1.73,1.07,1.96,0.469,2.01
CCGAGTAGGTTTTGGGGCATTCAGGCAACGGTGA,0.795,0.696,-0.353,-0.0504,0.76,-0.31,-0.0267,0.2,0.947,0.205
ACTCGGAGGACAAAGTTCAGAGCTACGCCAGTGA,0.00289,1.33,-0.512,-0.633,1.27,1.98,1.2,1.47,0.278,2.97
CCGCCTAGGTCAGGGCCAGTATAGGAGGAACGTT,0.73,1.29,-1.13,-2.07,0.393,0.629,-0.663,1.47,-0.0818,3.43
ACTAGCAGGCCAAGGGTCACTCGAGATTAGTCCG,1.3,3.54,-0.0207,-0.0831,2.15,3.15,-0.376,3.97,0.545,3.48
TCTTGTAGATCAATCAGGTTAAGAAAGCCTGAGT,1.98,0.808,1.29,0.885,-0.302,0.413,-0.0985,0.669,-0.252,0.281
ATGGAAAGGTCGACGAGGTGAGTATACACCGTTT,0.338,1.89,0.736,1.01,1.38,2.96,0.609,3.54,0.422,3.73
CATACAGGGTCAGCTAGGCAAGAGTAGGGACGGC,0.883,2.27,0.128,0.564,1.62,1.97,-0.336,2.62,0.47,3.91
GCATATAGCTAATACAAGGTGAAAGTCCGATTGT,0.11,0.315,0.87,-0.0254,0.259,0.262,0.241,0.651,0.533,0.107
